This is one part of a sample in which hits are shown more often than they occur.
TTR transcr act: TTR transcription activators in neuroblastoma reporter cells, primary screen, cell-based, luminescence, SH-SY5Y, TTR promoter Gaussia luciferase | 100% = recombinant luciferase protein wells | activation, % at 16.7 µM | 92,000 tested, 1.3% active;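 active means activation above the mean of all tested compounds plus 3 SD, cut at about 9.5% in these data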;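 further: cells exposed to compounds for one day before reading; 0% = median of all test compound wells on the plate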
HuH7 TTR inh: TTR promoter reporter inhibitors in hepatoma cells, counter-screen for TTR transcription activator project, cell-based, luminescence, HuH7 hepatoma | shares compounds with TTR transcr act | HuH7 TTR promoter-Gaussia luciferase reporter | inhibition, % at 16.7 µM | 1,100 tested, 4% active | AID 1117279, 2014;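 active means average inhibition above the solvent-only control wells' mean plus 3 SD, cut at about 15% in these data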;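 further: 0% = cells with DMSO only and 100% = cells with inhibitor control FD; inhibitors lower well luminescence so higher value means more inhibition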
TTR up confirm: TTR transcription activators, retest, confirmation, cell-based, luminescence, SH-SY5Y, triplicate. AID 1117280, 2014. activation, % at 16.7 µM. SHSY5Y TTR promoter Gaussia luciferase; 100% = purified Lucia enzyme wells, no cells. shares compounds with TTR transcr act. 1,100 tested, under 10 active;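 active means mean activation above a set limit taken from the earlier primary screen, cut at about 11% in these data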;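 further: 0% = DMSO-treated cells and 100% = recombinant Lucia luciferase without cells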
The depositor's hits bear a star.

Screening CC(C)CC1CCCC12NC(=O)NC2=O (configuration not stated) returned TTR transcr act 1.
`Cc1c(C2(O)CCCCC2)[nH]c2ccc(C(F)(F)F)cc12` gave TTR transcr act -4.
O=C(Nc1ccc(C(O)(C(F)(F)F)C(F)(F)F)cc1)c1c(F)cccc1F was read as TTR transcr act -3.
Screening CCOC(=O)C1=C(c2ccccc2)NC(=O)NC1c1ccc(N(C)C)cc1 (configuration not stated) returned TTR transcr act 14*, HuH7 TTR inh -7 and TTR up confirm 1.
Screening CCc1nc(N[C@H](C(=O)O)C(C)CC)c2oc3ccccc3c2n1 (some centres not stated) returned TTR transcr act -2.
CCOc1ccc(NC(=O)Nc2ccc(Br)cn2)cc1 was read as TTR transcr act 2.
O=C(Cc1ccccc1)NCC(=O)OCC(=O)c1ccc(Cl)c([N+](=O)[O-])c1 was read as TTR transcr act 46*, HuH7 TTR inh -2 and TTR up confirm -1.
For O=C(Nc1c(F)cc(F)cc1Br)c1cc(S(=O)(=O)N2CCN(c3ccccn3)CC2)ccc1F the results were TTR transcr act 11*, HuH7 TTR inh 1 and TTR up confirm -1.
Screening COc1ccc(C2CC(=O)c3c(ccc4ccccc34)N2)cc1OC (configuration not stated) returned TTR transcr act 0.
For CCN1C(=O)[C@H]2[C@@H](c3ccc(C)cc3)N[C@]3(CCCN(CCC(C)C)C3=O)[C@H]2C1=O the results were TTR transcr act 20*, HuH7 TTR inh -5 and TTR up confirm 0.
Screening CC(c1ccccc1C(O)(c1ccccc1)c1ccccc1)N(C)C (configuration not stated) returned TTR transcr act 2.
CCN(CC)S(=O)(=O)c1ccc(OCC(=O)NCc2ccco2)cc1 was read as TTR transcr act 3.
Screening COCCCNc1nc2c(c(=O)[nH]c(=O)n2C)n1CC(O)COc1ccccc1 (configuration not stated) returned TTR transcr act -1.
For Cc1cccc(-n2c(Cn3nc(C)c([N+](=O)[O-])c3C)n[nH]c2=S)c1 the results were TTR transcr act 4.
`C=CCC[C@@H](Cc1ccc(F)cc1)C(=O)OC[C@@H]1CCCN1C(=O)[C@@H](CC=C)CC(=O)N[C@@H](CO)Cc1ccccc1` gave TTR transcr act -3.
Cc1cc(C(=O)CSc2nnc(-c3ccc(F)cc3)o2)c(C)n1CC1CCCO1 (configuration not stated) was read as TTR transcr act -1.
`COc1ccc(CNC(=O)C[C@H]2C[C@H](C(=O)N3CCOCC3)[C@@]3(C)c4[nH]c5ccc(Cl)cc5c4CCN3C2=O)cc1OC` gave TTR transcr act 2.
`CCOC(=O)N/N=C\c1sccc1C` gave TTR transcr act -1.
Screening C=CCn1c(-c2ccccc2)nc(=S)c2c1CCCC2 returned TTR transcr act 11*, HuH7 TTR inh 3 and TTR up confirm 0.
`Cc1ccc2nc(SCCC#N)nc(C)c2c1` gave TTR transcr act -3.
For COc1ccc(Cn2cc(Cn3c4ccccc4c(=O)n3C(C)C)nn2)cc1 the results were TTR transcr act 16*, HuH7 TTR inh -9 and TTR up confirm -1.
Cn1nc2c(c1C(=O)N1CCCC(C(=O)c3cc(F)ccc3F)C1)CCCC2 (configuration not stated) was read as TTR transcr act 12*, HuH7 TTR inh -19 and TTR up confirm -1.
`CC(C)(c1ccccc1)c1ccc(OCCn2cnc3ccccc3c2=O)cc1` gave TTR transcr act 0.
`CCc1ccc(-c2cc3c(=O)n(CC(=O)NCCN4CCCCC4C)nc(C)n3n2)cc1` (configuration not stated) gave TTR transcr act 5.
`CCOC(=O)c1cccc(NC(=O)CCc2nc(-c3ccccc3F)no2)c1` gave TTR transcr act 5.
For Cc1ccc(C(=O)Nc2cccc(-c3nc4ncccc4o3)c2)cc1 the results were TTR transcr act -1.
For CC1CCC(NC(=O)COC(=O)c2ccc3ncsc3c2)CC1 (configuration not stated) the results were TTR transcr act -1.
For CCOc1ccc(-n2c(=O)cc(N3CCN(c4ccc(F)cc4)CC3)[nH]c2=O)cc1 the results were TTR transcr act 1.
`COCCCNC(=S)N1CCCN(c2nc3cc(C)c(C)cc3cc2C#N)CC1` gave TTR transcr act 0.
Screening OCCCNc1ncnc2[nH]ncc12 returned TTR transcr act 4.
Cc1ccccc1OCC(=O)NNC(=O)CCc1ccccc1 was read as TTR transcr act 10*, HuH7 TTR inh -10 and TTR up confirm 0.
For Fc1ccc(NC(=S)NC2CCCCC2)c(F)c1F the results were TTR transcr act 3.
COc1ccc2c(c1)sc(=N)n2CC(=O)Nc1cc(C)cc(C)c1 was read as TTR transcr act 1.
Screening CC(/C=N/NC(=O)c1cc(-c2ccc(Cl)cc2)nc2ccccc12)=C\c1ccco1 returned TTR transcr act 1.
For C/C(=N\NC(=O)c1cc(Br)ccc1O)c1cccs1 the results were TTR transcr act -3.
For On1c(-c2ccccc2)nc2ccc(Cl)cc21 the results were TTR transcr act -1.

Screening results as filed in PubChem BioAssay.
